PubChem BioAssay (NCATS)
Inconclusive results are not listed. Activity calls are given as the source filed them. Calls follow the shape of the dose curve; as a rule, active = well fitted curve in the direction sought with a large enough effect; inconclusive = small, poorly fitted or top-dose-only effect, or another doubt; inactive = no such curve, though single readings can be large; an effect the other way counts as inactive or inconclusive.

How the values were obtained:
[1] = molecular target: Glutathione peroxidase 1 (Homo sapiens) (UniProt P07203); test: Primary qHTS Assay for Inhibitors of Recombinant Selenoprotein Glutathione Peroxidase 1 (GPX1) (AID 1845191); also: nearly all actives have a fitted effect of over 65% in size
Glutathione peroxidase 1 (Homo sapiens), sequence (P07203 whole entry, looked up): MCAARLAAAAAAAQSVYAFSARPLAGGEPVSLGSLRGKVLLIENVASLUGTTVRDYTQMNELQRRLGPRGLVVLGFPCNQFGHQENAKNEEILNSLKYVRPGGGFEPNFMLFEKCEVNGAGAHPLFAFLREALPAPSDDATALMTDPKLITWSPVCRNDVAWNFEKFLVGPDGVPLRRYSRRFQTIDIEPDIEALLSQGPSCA
Procedure, shortened: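 10 nM GPX1 + cpd, 30 min RT; start w/ 1 mM GSH, 0.5 mM cumene hydroperoxide, 0.5 mM NADPH, 100 nM GR, 0.01% BSA; buffer 50 mM Tris-HCl pH 7.5, 2 mM EDTA, 150 mM NaCl; Fl 340/450, 0 & 15 min.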

[2] = molecular target: Phospholipid hydroperoxide glutathione peroxidase GPX4 (Homo sapiens) (UniProt P36969); test: Primary qHTS Assay for Inhibitors of Recombinant Selenoprotein Glutathione Peroxidase 4 (GPX4) (AID 1845192); also: nearly all actives have a fitted effect of over 65% in size
Phospholipid hydroperoxide glutathione peroxidase GPX4 (Homo sapiens), sequence (P36969 whole entry, looked up): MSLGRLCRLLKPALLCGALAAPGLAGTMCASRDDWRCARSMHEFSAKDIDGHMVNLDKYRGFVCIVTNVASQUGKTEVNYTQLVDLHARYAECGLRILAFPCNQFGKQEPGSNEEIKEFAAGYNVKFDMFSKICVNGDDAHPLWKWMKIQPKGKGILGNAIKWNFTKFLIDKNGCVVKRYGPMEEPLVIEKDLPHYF
Procedure, shortened: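 NADPH consumption, followed by fluorescence at 340/450 nm between 0 and 15 min, reports GPX4 activity via coupled glutathione reductase (100 nM). Enzyme 200 nM was pre-exposed to compound 30 min; 0.5 mM cumene hydroperoxide and 1 mM GSH served as substrates.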

[3] = molecular target: Luciferin 4-monooxygenase (Photinus pyralis) (UniProt P08659); test: Primary firefly luciferase (FLuc) qHTS assay for identification of artifact compounds. (AID 1845220); also: nearly all actives have a fitted effect of over 60% in size
Procedure, shortened: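 Compounds sat 15 min at room temperature with 10 uM luciferin and 10 uM ATP (pH 7.6 Tris acetate). Firefly luciferase (10 nM final) was then added, and luminescence was read 5 min later. Data normalized to no-enzyme and DMSO controls were Hill-fitted.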

[4] = tested on: Nanoluciferase (engineered Oplophorus gracilirostris luciferase); test: Primary Nanoluciferase (NLuc) qHTS assay for identification of artifact compounds. (AID 1845222); also: series mostly up to about 54 µM
Procedure, shortened: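 Luminescence from secreted NLuc (filtered, 1:55-diluted S16 cell medium) read 5 min after Nano-Glo substrate; compounds preincubated 15 min, RT. Hill fits of inhibition normalized to DMSO and no-enzyme.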

[5] = Primary redox qHTS assay for identification of artifact compounds. (AID 1845223)
Procedure, shortened: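 Amplex Red (25 uM) and HRP (250 mU/mL) in HBSS, with compounds for 15 min, then 250 uM DTT for 30 min, room temperature, dark. Fluorescence 525/598 nm read; normalized to DMSO and 10 uM DA3003; Hill fit.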

Measured: Potency

O=C(Nc1cc(-c2ccccc2)nn1-c1ccccc1)c1ccc([N+](=O)[O-])cc1
inactive: all assays above

CC1(O)CC(O)C2C(C(=O)O)=COC(OC3OC(CO)C(O)C(O)C3OC(=O)/C=C/c3ccc(O)cc3)C21 (stereo not given)
inactive: all assays above

COc1cc(CO)ccc1O[C@@H]1O[C@H](CO)[C@@H](O)[C@H](O)[C@H]1O
inactive: all assays above

C=C[C@@](C)(CCC=C(C)C)O[C@@H]1O[C@H](CO[C@@H]2OC[C@H](O)[C@H](O)[C@H]2O)[C@@H](O)[C@H](O)[C@H]1O
inactive: all assays above

CC1C(=O)OCC2=CC[N+]3([O-])CCC(OC(=O)C(C)(O)C1(C)O)C23 (stereo not given)
inactive: all assays above

O=C(O)c1cccc(C(=O)CCC2OC(n3cnc4c(=O)[nH]cnc43)C(O)C2O)c1 (stereo not given)
inactive: all assays above

C[C@@H]1C[C@@H](O)[C@@]2(CO)C(CO)=CCC[C@@H]2[C@@]12C[C@@H](c1ccoc1)OC2=O
inactive: all assays above

O=C(Nc1ccc(N2CCC(C(=O)N3CCOCC3)CC2)cc1)c1cnc(Oc2ccccc2)nc1
inactive: all assays above

CC1CCC2(C(=O)O)CCC3(C)C(=CCC4C5(C)CCC(O)C(C)(C(=O)O)C5CCC43C)C2C1(C)O (stereo not given)
inactive: all assays above

C=C(C(=O)O)[C@H]1C[C@]2(C)C(=O)CC[C@]23O[C@H]1C[C@@H]3C
inactive: all assays above

CC1=CC23[C@H](C=C(C(=O)O)[C@@H]2COC(=O)[C@]3(O)CO)[C@@H]1C (stereo not given in full)
inactive: all assays above

C=CCc1ccc(O[C@@H]2O[C@H](CO)[C@@H](O)[C@H](O)[C@H]2O)c(O[C@@H]2O[C@H](CO)[C@@H](O)[C@H](O)[C@H]2O)c1
inactive: all assays above

C[C@@]12CC3(S(=O)(=O)O)OC(O1)[C@]1(COC(=O)c4ccccc4)[C@H]3C[C@]21O[C@@H]1O[C@H](CO)[C@@H](O)[C@H](O)[C@H]1O
inactive: all assays above

O=C(/C=C/c1ccc(O)cc1)OC[C@H]1O[C@H](O[C@@]2(CO)O[C@@H](CO)[C@H](O)[C@H]2O)[C@H](O)[C@@H](O)[C@@H]1O
inactive: all assays above

Cc1[nH]c2ccccc2c1CC(=O)N[C@@H](Cc1ccccc1)C(=O)N(C)c1ccccc1
inactive: all assays above

CC/C=C\CC1C(CC(=O)O)CCC1OC1OC(CO)C(O)C(O)C1O (stereo not given)
inactive: all assays above

CC1=C(CO)C2(C)CCCC(C)(C)C2C(O)C1O (stereo not given)
inactive: all assays above

CC1=C2C3OC(=O)C(C)C3(O)CCC2(C)CCC1 (stereo not given)
inactive: all assays above

C=C(CO)C(=O)O[C@H]1C[C@@]23O[C@@H]2CC/C(=C/[C@H]2OC(=O)C(=C)[C@H]12)CO[C@H]3O
inactive: all assays above

NC1Nc2ccccc2C1(N)CC1NC(=O)C(Cc2ccccc2)NC(=O)C(Cc2ccccc2)NC1=O (stereo not given)
inactive: all assays above

CO[C@@H]1[C@]2(O)C(=O)N3/C=C\C(C)(C)c4[nH]c5ccccc5c4/C=C\3C(=O)N2[C@]23[C@H](CO)C(C)(C)N2c2ccccc2[C@]13O
inactive: all assays above

Cc1occc1C(=O)n1ccnc1
inactive: all assays above

CC1CC(=O)C2C(O)(C1)CC(O)C13OC1c1c(O)cccc1C(=O)C23O (stereo not given)
inactive: all assays above

COc1cc(Nc2nc3ccccc3nc2NS(=O)(=O)c2cccc(NC(=O)c3ccc(C)c(OC)c3)c2)cc(OC)c1
inactive: all assays above

C/C1=C\CC[C@]2(C)O[C@H]2C(=O)c2c(C)coc2C1
inactive: all assays above
